Rows were chosen to be rich in hits. Some 6.5% of all compounds tested hit in one or more screens of this group.
VACV Venus inh – qHTS for Stage-Specific Inhibitors of Vaccinia Orthopoxvirus: Venus Reporter Primary qHTS; AID 720580, 2013; Potency, µM (top dose mostly 36.5 µM), inactives show at the top dose activity change, negative = inhibition, actives largely listed as inhibitors; Vaccinia virus Venus reporter expression, fluorescence; 330,000 compounds, 0.46% hits; calls by dose curve; tested in A549 cells; also: potency is read from the fitted curve at half-maximal effect; nearly all actives have a fitted effect of over 30% in size
MARV entry inh – qHTS for inhibitors of binding or entry into cells for Marburg Virus; Marburg virus pseudotyped entry inhibition, cell reporter; Potency, µM (titrated, usually from 37.8 µM), inactives show at the top dose activity change, negative = inhibition, usual class: inhibitors; 300,000 compounds, 1.8% hits; AID 540276, 2011; calls by dose curve; tested in HEK293 cells; also: potency is read from the fitted curve at half-maximal effect
FMDV antiviral – High Throughput Screening for Foot and Mouth Disease Virus Antivirals. Potency, µM (series often up to 57.9 µM), for the others: at the top dose activity change, negative = inhibition, hits mostly inhibitors. FMDV antiviral cell-based qHTS. 410,000 compounds, 1.2% hits; calls by dose curve; tested in HEK293T cells; also: read-out not given here; potency is read from the fitted curve at half-maximal effect; nearly all actives have a fitted effect of over 45% in size
VACV mCherry inh – qHTS for Stage-Specific Inhibitors of Vaccinia Orthopoxvirus: mCherry Reporter Primary qHTS; Vaccinia virus mCherry reporter infection, fluorescence; Potency, µM (titrated, usually from 36.5 µM), inactives show at the highest dose activity change, negative = inhibition, most hits filed as inhibitors; 310,000 compounds, 0.63% hits; calls by dose curve; tested in A549 cells; also: potency is read from the fitted curve at half-maximal effect; nearly all actives have a fitted effect of over 35% in size
LASV entry inh – qHTS for Inhibitors of binding or entry into cells for Lassa Virus; Potency, µM (titrated, usually from 37.9 µM), for inactives: at the highest dose activity change, negative = inhibition, most hits filed as inhibitors; Lassa virus pseudotype entry inhibition, cell reporter; 300,000 compounds, 1.2% hits; calls by dose curve; tested in HEK293 cells; also: potency is read from the fitted curve at half-maximal effect; nearly all actives have a fitted effect of over 50% in size
HCMV antiviral – qHTS Assay for inhibitors of the human cytomegalovirus (HCMV) | HFF cells, HCMV-luciferase reporter, 72 h; active compounds read low | activity change, negative = inhibition, % at 57.5 µM | 410,000 compounds, 4.5% hits | AID 1259415, 2018; in the data active = activity change below about -60%; inconclusive = no clear call, values can overlap the other calls; inactive = above about -39%
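Cell-based, HFFs, 1000 cells/well, 16 h 37C; cpds in DMSO + HCMV-luc, MOI 1 PFU/cell; 72 h 37C; OneGlo luminescence after 5 min RT; norm. to buffer vs Salinomycin 10uM.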
* = called active by the depositor; i = inactive; ? = inconclusive; . = no result given; [ ] = dose if it differs, or a comment. % is scaled to controls: 0 for no effect and ±100 for the full control effect.

SMILES	VACV Venus inh	MARV entry inh	FMDV antiviral	VACV mCherry inh	LASV entry inh	HCMV antiviral
CCOc1ccc(OCCCC(=O)Nc2cc(Cl)ccc2-n2cncn2)cc1	.	.	?	.	.	-71.8*
CC(C)Cn1c(/C=N/Nc2nc3ccccc3[nH]2)nc2ccccc21	?	?	25.1µM*	?	?	-97.0*
O=C(NCCc1ccccc1Cl)c1ccc(Cn2c(=O)c3cccn3c3cccnc32)cc1	?	.	-9.7%	?	-19.5%[46.1 µM]	-83.6*
Cn1c(=O)c2[nH]c(CCCCc3nc4ccccc4[nH]3)nc2n(C)c1=O	-7.4%	0.5%	-8.1%	i	-0.1%	-15.1
N/C(=N\OC(=O)/C=C/c1ccccc1Cl)c1ccccn1	.	9.2µM*	-23.1%	.	-23.1%	-38.8
CCCC(C)NC(=O)C1CCN(S(=O)(=O)c2ccccc2)CC1 (stereo not drawn)	-6.9%	7.2%	-13.3%	-19.9%	-4.8%	29.3
COc1ccc(S(=O)(=O)N(CCc2ccccc2)CC(=O)NCc2ccc(C)cc2)cc1	-1.8%	.	31.2%	-11.7%	-14.7%[46.1 µM]	57.7
Cc1ccc(NC(=O)c2c(C)oc3ccc(O)c(CN4CCCCCC4)c23)c(C)c1	-14.3%[7.34 µM]	3.55µM*	0.0%	-13.5%[7.34 µM]	?	-64.7*
CSCCC(NS(=O)(=O)c1ccc(Cl)cc1)C(=O)OCC(=O)NC1CC1 (stereo not drawn)	-5.0%	0.3%	-1.5%	-7.7%	6.4%	-19.6
CC[n+]1ccccc1/C=C1\Sc2ccc(C)cc2N1C	.	.	?	.	.	-97.3*
Cc1cc(-c2nnc3n2N=C(c2ccc(-c4ccccc4)cc2)CS3)n[nH]1	?	?	?	11.2µM*	?	77.3
CC(=O)c1c(C)[nH]c(C(=O)OCC(=O)Nc2cccc(S(=O)(=O)N(C)C)c2)c1C	-12.4%	0.1%[46.1 µM]	-14.1%	i	-5.7%[46.1 µM]	-61.5*
CNS(=O)(=O)c1ccc(NC(=O)Nc2cccc(F)c2)cc1	-5.6%	-12.1%	-1.4%	-3.4%	-1.4%[46.1 µM]	-101.5*
CCOC(=O)c1cnc2c(C)cc(C)cc2c1NCCN1CCOCC1	0.8%	.	-12.7%	2.1%	-13.6%[46.1 µM]	1.6
Cc1ccc(C)n1C1C(=O)N(Cc2ccc(C(F)(F)F)cc2)c2ccc(Cl)cc21 (stereo not drawn)	.	.	.	.	.	-3.5
Cc1nn(C)c(C)c1S(=O)(=O)N(CC(=O)NCCc1ccc(Cl)cc1)c1ccc(C(C)C)cc1	-4.2%	11.5%[46.1 µM]	?	-12.1%	?	-1.0
Cc1cc(C)nc(/N=C(\N)Nc2ccccc2-c2ccccc2)n1	-29.7%	?	17.8µM*	?	-19.7%	?
Cc1nnc(SCC(=O)NCc2cccc(F)c2)c2nn(-c3ccccc3)c(C)c12	-26.9%	.	?	-26.2%	?	-61.4*
Fc1ccc(F)c(Nc2c3c(nc4ccc(Cl)cc24)CCC3)c1	-4.0%	?	?	-16.8%	-7.3%[46.1 µM]	-68.6*
COc1ccc(-c2nc3cc(C)ccc3cc2CN(C(=O)c2csc(C)n2)C2CC2)cc1OC	-1.8%	.	-8.0%	-7.0%	.	.
C=C(C)Cc1c(C)c(C#N)c2[nH]c3ccccc3n2c1=O	-26.2%	12.6µM*	?	-19.3%	?	-66.0*
Cc1ccc(N2CN=c3s/c(=C/c4cccnc4)c(=O)n3C2)cc1	.	-20.5%[46.1 µM]	.	.	.	.
CCC(=O)N1CC(=O)N2[C@H](C1)[C@@H](c1ccc(Br)cc1)[C@@H]2CO	.	.	.	.	.	17.5
COC(=O)c1cc(S(=O)(=O)C(C)C)c(S(C)=O)s1 (stereo not drawn)	?	11.2µM*	-17.5%	10µM*	-2.1%[46.1 µM]	-66.4*
CC(=O)Nc1ccc(NC(=O)C2CCN(S(=O)(=O)c3ccc4c(c3)CCCC(=O)N4)CC2)cc1	6.4%	.	-16.4%	-2.0%	15.5%[46.1 µM]	15.8
